ELG1 genotoxic = genotoxicity induction in ELG1-luciferase HEK293T cells. HEK293T ELG1-luciferase reporter, luminescence, 16 h. AID 504466. 1.3% of 330,000 active. Potency, µM (series often up to 46 µM), for inactives: at the highest dose activity change, positive = activation, actives largely listed as activators; also: % of control where 0% means no effect; nearly all actives have a fitted effect of over 60% in size
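Quantitative HTS format in 1536-well plates. HEK293T ELG1-luciferase reporter cells receive test compound and are incubated 16 hr at 37 °C, 5% CO2; ONE-Glo added, 30 min room temperature, then luminescence read.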
FLuc modulator = inhibits or activates purified firefly luciferase, miR-21 counter-screen; P08659; purified FLuc, Km substrates, luminescence inhibition; Potency, µM (highest dose often 57.5 µM), without a hit: at the highest dose activity change, negative = inhibition, hits mostly inhibitors; 6.9% of 360,000 active;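 also: plate controls were vehicle for no effect and reference inhibitor for full effect; nearly all actives have a fitted effect of over 55% in size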
Target sequence (P08659 whole entry, looked up): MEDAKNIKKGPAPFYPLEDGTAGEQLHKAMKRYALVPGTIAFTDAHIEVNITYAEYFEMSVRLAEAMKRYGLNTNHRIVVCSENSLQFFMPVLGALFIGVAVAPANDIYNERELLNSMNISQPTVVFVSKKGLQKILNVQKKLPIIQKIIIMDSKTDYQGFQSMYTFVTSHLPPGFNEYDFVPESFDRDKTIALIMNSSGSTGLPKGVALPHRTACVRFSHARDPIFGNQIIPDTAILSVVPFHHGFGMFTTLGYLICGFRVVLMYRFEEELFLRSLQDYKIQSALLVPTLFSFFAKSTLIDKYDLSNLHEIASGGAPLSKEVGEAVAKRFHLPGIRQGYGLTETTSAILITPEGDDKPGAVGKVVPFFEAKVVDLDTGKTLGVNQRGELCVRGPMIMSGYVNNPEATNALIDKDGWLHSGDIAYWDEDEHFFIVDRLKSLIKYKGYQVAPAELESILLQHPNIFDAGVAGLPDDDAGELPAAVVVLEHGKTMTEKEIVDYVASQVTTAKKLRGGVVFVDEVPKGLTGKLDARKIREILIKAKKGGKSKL
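Purified P. pyralis luciferase (10nM final) with 10uM D-luciferin and 10uM ATP (Km levels) in 50mM Tris acetate pH 7.5, 10mM Mg acetate, 0.01% Tween-20, 0.05% BSA; qHTS 6-point titration, ~60 µM downward; luminescence read.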
NPC1 promoter act = activates the NPC1 promoter | Huh7 NPC1 promoter luciferase reporter, 24 h | Potency, µM (titrated, usually from 9.22 µM), without a hit: at the highest dose activation, most hits filed as activators | 2.4% of 320,000 active | AID 485313; also: % of control where 0% means no effect; nearly all actives have a fitted effect of over 60% in size
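Huh7 reporter cells (NPC1 promoter driving luciferase) are dosed with compound for 24 h at 37 °C, 5% CO2; luciferase detection reagent is then added and luminescence measured after 10 min at ambient temperature.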
Rab9 prom act = Rab9 promoter activation. Huh7 Rab9 promoter-luciferase reporter, luminescence, 24 h. Potency, µM (series often up to 9.22 µM), without a hit: top-dose activation, negative = inhibition, hits mostly activators. 2.8% of 320,000 active; also: % of control where 0% means no effect; nearly all actives have a fitted effect of over 60% in size
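Luminescence read-out: Huh7 cells stably expressing Rab9-luciferase, treated 24 h with compound at 37 °C, then lysed with luciferase reagent for 10 min at ambient before reading.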
SMN2 splice up = SMN2 splice variant enhancement | HEK293 SMN2-luciferase splicing reporter, luminescence, 30-36 h | 2.8% of 210,000 active | Potency, µM (top dose mostly 46.1 µM), inactives show at the highest dose activity change, positive = activation, hits mostly activators; also: % of control where 0% means no effect; nearly all actives have a fitted effect of over 55% in size
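HEK293 cells carry an SMN2 minigene-luciferase reporter in which exon 7 inclusion puts luciferase in frame. Cells were seeded at 2000 cells/well, attached for 10-12 hours, then exposed to compounds for 30-36 hours at 37C before ONE-Glo luminescence.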
Numbers without * were called inactive; ? = inconclusive; · = not tested or not shown; [ ] = another dose, or the depositor's remark. Rows were chosen to be rich in hits. Some 7.4% of all compounds tested hit in one or more screens of this group. Calls follow the shape of the dose curve; as a rule, active = well fitted curve in the direction sought with a large enough effect; inconclusive = small, poorly fitted or top-dose-only effect, or another doubt; inactive = no such curve, though single readings can be large; an effect the other way counts as inactive or inconclusive. Potency is read from the fitted curve at half-maximal effect.

SMILES	ELG1 genotoxic	FLuc modulator	NPC1 promoter act	Rab9 prom act	SMN2 splice up
CC(=O)Nc1ccc(C(=O)Nc2ccc3c(c2)OCO3)cc1	13%	?	16%	24%	3%
CCOc1cccc(C(=O)Nc2cccc(-c3nnc(-c4ccccc4)o3)c2)c1	-9%	6.7µM*	1%	6%	-15%
c1ccc(NCc2nc(-c3ccccc3)no2)cc1	23µM*	17µM*	?	?	?
Nc1ccccc1C(=O)N1CCc2ccccc21	11%	19µM*	?	?	·
COc1ccc(OC)c(CCNC(=O)Cn2ccc3cc(S(=O)(=O)N4CCCCC4)ccc32)c1	·	-3%	·	·	·
CS(=O)(=O)N1CCC2(CCN(Cc3ccc(C#N)cc3)CC2)CC1	·	·	·	·	-23%
CCCCCOc1ccc(C(=O)CCC(=O)NNC(=O)c2ccncc2)cc1	5%	1%	7%	12%	·
CCCOc1ccc(/C=N/Nc2ccccn2)cc1OC	?	3.4µM*	?	2µM*	10µM*
CC(=O)c1sc(NC(=O)Cc2c(F)cccc2Cl)nc1C	-6%	-1%	0%	0%	·
O=C(O)c1ccc2nc(-c3cc4cc(F)ccc4oc3=O)[nH]c2c1	·	5.4µM*	·	·	·
O=C1NC(=S)S/C1=C\c1coc2ccccc2c1=O	8%	19µM*	5%	?	2%
Cc1ccc(C(=O)CSc2cc(C)nc(SCC(=O)c3ccccc3)n2)cc1	-22%	3%	-2%	-1%	·
O=C1C(Cl)=C(Sc2nnc3c4ccccc4c4ccccc4c3n2)C(=O)c2ccccc21	·	·	·	·	-1%[9.22 µM]
CN(C)c1ccc(/C=C(\C#N)C(=O)OCC(=O)N(C)C2CCS(=O)(=O)C2)cc1 (stereo not given)	?	24µM*	-1%	-1%	·
COc1ccc(-c2nnc(-c3ccc(C)cc3)o2)cc1	?	1.9µM*	1.6µM*	?	·
COc1ccccc1CNS(=O)(=O)c1ccc2c(c1)NC(=O)CC(=O)N2	·	2%	·	·	-3%
Nc1ncc(Br)cc1N=Cc1ccccc1	?	3.4µM*	21%	3.5µM*	13µM*
C=CCn1c(C)cc(C(=O)COC(=O)c2ccc3c(c2)NC(=O)CS3)c1C	0%	17µM*	5%	2%	21%
COc1ccc(NC2c3ccccc3C(=O)N2Cc2ccc3c(c2)OCO3)cc1 (stereo not given)	-4%	4%	0%	-2%	·
COC(=O)c1ccc(CSc2nc3ccccc3[nH]2)o1	3%	?	27%	?	-1%
N#C/C(=C\Nc1ccccc1O)c1nc2ccccc2o1	-6%	19µM*	-4%	0%	-10%[1.84 µM]
CCc1ccc(-c2cn3c(n2)SCC3)cc1	?	2.4µM*	1.6µM*	1.4µM*	·
c1ccc(C2=Nn3c(nnc3-c3cc(-c4ccccc4)n[nH]3)SC2)cc1	?	·	8%	4%	?
CC(=O)c1ccc(NC(=O)CN2C(=O)CCc3ccccc32)cc1	·	6µM*	·	·	·
O=C(N/N=C/c1c[nH]c2ccccc12)c1ccc2c(c1)OCCO2	?	0.95µM*	?	?	·
SMILES	ELG1 genotoxic	FLuc modulator	NPC1 promoter act	Rab9 prom act	SMN2 splice up
Clc1cccc(-c2ccc(C=Nc3ccc(N4CCOCC4)cc3)o2)c1	3%	11µM*	3%	-11%	-28%
O=C(NC(=S)Nc1nc(-c2ccccc2)cs1)c1ccco1	-3%	?	5%	-1%	-5%
COc1ccc(NC(=O)C(CC(C)C)NC(=O)C2CCCCC2)cc1 (stereo not given)	·	0%	·	·	0%
COc1ccccc1C(=O)NNC(=O)c1cccc(Br)c1	?	12µM*	2.8µM*	?	·
CCOc1ccc(NC(=O)CN2CCCN(Cc3cc(C)ccc3C)S2(=O)=O)cc1	·	-11%	·	·	-32%
NC(=O)C(=CNc1nc(-c2ccc(Cl)c(Cl)c2)cs1)C(N)=O	8%	-9%	-9%	1%	·
COc1ccccc1NC(=O)CC(=O)c1ccccc1	3%	?	12%	13%	·
COc1ccc(CCN2CC(C(=O)Nc3nccs3)CC2=O)cc1OC (stereo not given)	0%	·	·	·	·
CC(=O)Nc1ccc(-c2cn3c(n2)SCC3)cc1	?	?	?	2.8µM*	·

Bioassay records deposited in PubChem BioAssay by National Center for Advancing Translational Sciences (NCATS).
